# Assay outcomes as filed in PubChem BioAssay.
# HSP90 inh = HSP90 inhibitors, primary screen, cell lysate, luminescence; Heat shock protein HSP 90 (rabbit reticulocyte lysate; luciferase refolding); Rabbit reticulocyte lysate, luciferase refolding luminescence, 3 h; inhibition, % at 5.6 µM; 290,000 tested, 0.91% active;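 active = inhibition above the screen-wide mean plus 3 SD, computed separately per campaign, cut at about 16% in these data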;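 note: inhibitors lower the luminescence because luciferase stays unfolded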
# PPC-1+TRAIL kill = compounds killing PPC-1 cancer cells with TRAIL present, primary screen, TRAIL potentiator project, ATPLite luminescence, uHTS; 220,000 tested, 0.41% active; AID 1443, 2008; cell killing (% activity), % at 4 µM or 5 µM; PPC-1 cells + TRAIL, ATPLite viability luminescence;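 active = cell killing above 50% in the first pass at 4 µM, then a duplicate retest at 5 µM averaging 50% or more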
# TROY NFkB inh = inhibitors of TROY-driven NF-kB signaling, primary screen, Q293 LMP1-TROYcd cells, NF-kB luciferase, uHTS; AID 1347056, 2019; inhibition, % at 10 µM; Q293 LMP1-TROYcd NF-kB luciferase reporter, 4 h; 360,000 tested, 0.98% active;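 active = compounds whose plate-normalised and pattern-corrected inhibition of the luciferase reporter signal at the single screening dose is 50% or more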
# C8 TRAIL sens = viability loss with TRAIL in NB7+C8 cells, primary screen, TRAIL sensitizer project, cell-based, ATPlite luminescence. 360,000 tested, 1% active. AID 624354, 2012. inhibition (viability loss, TRAIL sensitization), % at 10 µM;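 active = compounds causing at least 50% loss of cell viability in the single-dose screen, relative to plate controls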
# Platelet DG rel = inhibitors of platelet dense granule secretion, primary screen, cell-based, MLPCN, human platelets; inhibition, %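 (compounds screened at 7.5 µM in platelet-rich plasma)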; 300,000 tested, 0.22% active; AID 1663, 2009; human platelet-rich plasma, SFLLRN dense granule ATP release, luminescence;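 active = mean replicate score, as percent of positive control, at or above 50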
# TWEAK Fn14 block = inhibitors of TWEAK-Fn14 signaling, primary screen, luciferase reporter cells, uHTS. inhibition, % at 10 µM. 360,000 tested, 2% active. TWEAK-stimulated Fn14 reporter cells, luciferase luminescence, 8 h; in the data active = inhibition above about 50%
# Hits are given with their value; . = inactive; / = no result shown. Rows were chosen to be rich in hits. Some 3.5% of all compounds tested hit in one or more screens of this group.
SMILES,HSP90 inh,PPC-1+TRAIL kill,TROY NFkB inh,C8 TRAIL sens,Platelet DG rel,TWEAK Fn14 block
COc1ccc(C(C)=O)cc1COc1cccnc1[N+](=O)[O-],.,/,.,.,.,.
Nc1nc(Cl)nc2ccc(Br)cc12,.,.,71,.,.,75
CN(CCOc1ccc(Cl)cc1)C(=O)c1cccc(S(=O)(=O)N2CCN(Cc3ccccc3)CC2)c1,/,/,.,.,/,57
COc1ccc(CCNC(=O)c2ccc3ccccc3n2)cc1OC,.,.,.,.,.,.
COc1ccc(N2CCN(C(=O)CC(C)S(=O)(=O)c3ccc4c(c3)NC(=O)CO4)CC2)cc1 (centres undefined),.,/,.,.,.,.
Fc1ccc2[nH]c3c(N4CCc5ccccc5C4)ncnc3c2c1,.,.,.,.,.,58
N#CC1=C(N)OC2=C(C(=O)CC(c3ccccc3)C2)C1c1ccoc1 (centres undefined),.,85,.,.,.,.
Cc1cccc(NC(=O)CNC(=O)c2cccc(S(=O)(=O)NCc3cccs3)c2)c1C,/,/,.,.,/,.
O=C(Cc1ccccc1[N+](=O)[O-])N/N=C/c1cccnc1,.,/,.,.,.,.
NSc1nc(N)c2nc(-c3ccccc3)c(-c3ccccc3)nc2n1,.,.,.,.,.,.
N=c1c(C(=O)NCCc2ccccc2)cc2c(=O)n3ccccc3nc2n1Cc1ccco1,.,/,.,.,.,75
COc1ccccc1NS(=O)(=O)c1cccc(NC(=O)c2ccc3ccccc3n2)c1,.,.,.,.,.,69
CN(C)c1cc(Nc2ccc(O)cc2)c([N+](=O)[O-])c2nonc12,.,.,.,.,.,.
O=[N+]([O-])c1c(Nc2ccccn2)cc(Cl)c2nonc12,.,.,.,85,59,.
C#CC(=O)N(c1cccc(OC)c1)C(C(=O)NC1CCCC1)c1cccs1 (centres undefined),.,94,.,96,.,55
Cc1cc(=O)n2[nH]c(-c3cccnc3)nc2n1,.,.,/,/,.,/
COc1cccc(NC(=O)CN2C(=O)C(=O)N(C3CCCC3)C2=O)c1,/,/,.,.,/,.
CCOc1ccccc1/C=N/Nc1ccnc(=O)[nH]1,.,/,.,.,.,.
NC(=O)CSc1nnc(-c2ccc3c(c2)OCO3)o1,.,.,.,.,.,.
CCc1cc2c(=O)c(-c3nc4ccccc4[nH]3)coc2c(CN2CCCCC2C)c1O (centres undefined),.,.,.,.,.,.
CCOC(=O)N1CCC(N2C(=O)c3ccccc3C2Nc2cc(Cl)c(OC)cc2OC)CC1 (centres undefined),.,.,.,.,.,.
CC(=O)Nc1ccc(CN2C(=O)C(C)(C)ON=C2c2ccc(NC(C)=O)cc2)cc1,/,/,.,.,/,.
Brc1ccc2ncnc(NCc3ccccc3)c2c1,.,.,54,.,.,82
O=C(CCc1ccccc1O)N/N=C/c1ccc(Sc2cccc3cccnc23)o1,.,.,.,.,.,109
CCOC(=O)Cc1nnc2c(Nc3ccc(Cl)cc3)nc3nonc3n12,.,.,52,.,.,.
SMILES,HSP90 inh,PPC-1+TRAIL kill,TROY NFkB inh,C8 TRAIL sens,Platelet DG rel,TWEAK Fn14 block
CC(C)CCn1c(Sc2nc3ccccc3o2)nc2c1c(=O)[nH]c(=O)n2C,.,.,.,.,.,67
O=C(C1CC(=O)N(c2ccc3c(c2)OCCO3)C1)N1CCN(c2ccccc2)CC1 (centres undefined),.,.,.,.,.,64
O=C(O)CC1c2ccccc2CCN1S(=O)(=O)c1cccs1 (centres undefined),/,/,.,.,.,.
COc1ccc(NC(=O)CCCOc2ccc(Cl)c(C)c2)cc1S(=O)(=O)N1CCOCC1,/,/,.,.,/,.
C[C@@H]1CC=C[C@H]2[C@H]1C(=O)N(Cc1ccccc1)[C@H]2c1ccc(-c2cc3ccccc3s2)cc1F,/,.,.,.,.,.
COc1ccc(Cc2nnc(SCc3ccc([N+](=O)[O-])cc3)o2)cc1,.,.,.,.,.,65
CCOC(=O)C1=NS(=O)(=O)NC(C)=C1,/,/,.,.,/,.
Cc1cccc(NC(=O)/C(C#N)=C\c2ccc(C(=O)O)cc2)c1,.,.,.,.,.,.
CC(C)C(C)NC(=O)COc1ccc(Sc2ccc(OCC(=O)NC(C)C(C)C)cc2)cc1 (centres undefined),.,.,.,.,.,66
N#Cc1c(C#N)c(SSc2c(C#N)c(C#N)c(N)n2-c2ccccc2)n(-c2ccccc2)c1N,/,/,.,79,/,.
COc1ccccc1-c1cc(NC=O)c2ncc(-c3ccc(F)cc3)n2c1,/,/,.,.,/,55
O=C(NCc1ccc2c(c1)OCO2)c1nc(S(=O)(=O)Cc2ccccc2)ncc1Cl,.,/,60,.,.,73
C#C[C@]1(O)CC[C@H]2[C@@H]3[C@H](C)CC4=C(CCC(=O)C4)[C@H]3CC[C@@]21C,/,/,/,/,.,/
CSc1nc2ccc(NC(=O)c3ccc(F)c(F)c3)cc2s1,.,.,.,.,.,.
COc1ccc(/C=N/n2c(N)c(S(=O)(=O)c3cccs3)c3nc4ccccc4nc32)cc1OC,.,.,.,.,.,.
Cc1cccc(NC(=O)c2cc(-c3ccccn3)nc3ccccc23)c1C,.,.,.,.,.,.
CC(C)Cn1c(N)c(S(=O)(=O)c2cccs2)c2nc3ccccc3nc21,.,.,67,.,.,.
COc1ccc(-c2nc(N/N=C(\C)c3ccc(O)cc3)c3ccccc3n2)cc1,.,.,.,59,.,.
c1ccc(-c2cc(-c3nc(-c4ccccn4)no3)c3ccccc3n2)cc1,.,/,.,.,.,.
Cc1ccccc1-c1nc(C(=O)NCC2CCCO2)cc2c1[nH]c1ccccc12 (centres undefined),.,/,.,.,.,54
Cc1cccc(C)c1OCC(=O)Nn1c(C)nc2ccccc2c1=O,.,.,/,.,.,78
O=c1c(O)c(-c2ccc(O)c(O)c2)oc2cc(O)cc(O)c12,.,/,.,.,.,68
Cc1ccc(C(=O)CCC(=O)N2CCN(c3ccccc3O)CC2)cc1,/,/,.,.,.,.
N#C/C(=C\N1CCOCC1)C(N)=O,.,.,.,.,.,.
CCN1CCN(c2oc(/C=C/c3ccccc3)nc2C#N)CC1,.,.,53,.,.,.
SMILES,HSP90 inh,PPC-1+TRAIL kill,TROY NFkB inh,C8 TRAIL sens,Platelet DG rel,TWEAK Fn14 block
COc1cccc(-c2cn3nc4c(nc3n2)CCCC4)c1,.,.,.,53,.,.
CCCN(CCC)c1ncnc2nc[nH]c12,.,.,50,.,.,63
CC(C)(C)OC(=O)[C@H](Cc1ccccc1)NC(=O)c1[nH]cnc1C(=O)Nc1ccccc1F,/,/,.,62.0,/,.
N#CCc1nn(-c2ccccc2)c2ncnc(N)c12,.,.,.,.,.,.
Cc1cccc(NC(=S)NCC(C)CSc2ccc(Cl)cc2)c1 (centres undefined),.,.,51.5,.,.,.
COc1cccc(-c2nn(-c3ccc(C)cc3)cc2C(=O)N2CCN(C3CCS(=O)(=O)C3)CC2)c1 (centres undefined),/,/,.,.,/,.
